RAD54 inh: blocks human RAD54 Holliday junction branch migration. actives 0.14% (n = 360,000). Q92698. FAM/BHQ fluorescence. inhibition, % at 10.4 µM;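 active = mean normalized replicate activity at least 40 and at least half of replicates scoring 40 or more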;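 also: 0% = median of neutral control wells and 100% = median of positive control wells; inhibitors cause a drop in the FAM fluorescence signal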
dFosB act-1: mouse delta FosB homodimer activation. activation, % at 25 µM. P13346. purified delta FosB, TAMRA-CDK5 oligo fluorescence polarization; percent of positive-control signal above neutral wells. AID 493131. actives 0.99% (n = 340,000);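 active = mean activation above about 17%, with every replicate also reaching it, limit read from the data, passing the limit was not always enough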
Target sequence (P13346 whole entry, looked up): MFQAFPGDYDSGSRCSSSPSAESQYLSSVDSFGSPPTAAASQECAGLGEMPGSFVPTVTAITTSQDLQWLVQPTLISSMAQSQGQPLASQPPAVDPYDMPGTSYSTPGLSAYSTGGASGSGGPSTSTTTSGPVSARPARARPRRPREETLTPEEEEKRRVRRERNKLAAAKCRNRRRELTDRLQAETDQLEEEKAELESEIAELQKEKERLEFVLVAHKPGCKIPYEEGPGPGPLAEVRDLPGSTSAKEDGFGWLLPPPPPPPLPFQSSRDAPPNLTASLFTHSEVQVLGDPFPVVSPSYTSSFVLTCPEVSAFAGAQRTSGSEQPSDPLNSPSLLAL
F508del corr: correctors of CFTR F508del function in bronchial epithelial cells; CFBE cells, YFP halide quenching; stimulated with forskolin plus potentiator P3; % fluorescence drop versus neutral controls; activity (quench increase), % at 7.58 µM; actives 0.36% (n = 350,000);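 active = mean added fluorescence quench of at least 8% versus neutral control, with both replicates also reaching 8%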;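 also: cells transiently co-express mutant CFTR-F508del with the halide-sensitive YFP; corrector assay measuring rescue of mutant channel to the surface after 24 h compound exposure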
RAD52 inh: blocks human RAD52 DNA annealing; P43351; recombinant RAD52 DNA annealing, FRET fluorescence; inhibition, % at 18.7 µM; actives 0.46% (n = 360,000); AID 651710;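 active = every replicate showing at least 50% inhibition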
PvdQ acylase: blocks Pseudomonas aeruginosa PvdQ acylase activity | actives 0.063% (n = 340,000) | purified PvdQ acylase, fluorescence plate reader | inhibition, % at 10 µM; in the data active = inhibition above about 30%, passing the limit was not always enough;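 also: 0% = vehicle neutral wells and 100% = reference inhibitor wells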
N-glyco inh: blocks N-linked glycosylation in D54 reporter cells. D54 ERlucT glycosylation luciferase reporter, 24 h; percent of 100 nM tunicamycin response. reporter increase, % at 12.5 µM. actives 0.23% (n = 360,000). AID 588692;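 active = mean luciferase reporter signal, scaled so untreated is 0 and the glycosylation-blocking control 100, at or above a set limit in every replicate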;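 also: luciferase carries N-glycosylation sites so blocking glycosylation raises the light; 0% = median of neutral control wells and 100% = median of 100 nM tunicamycin wells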
dFosB act-2: enhances mouse delta FosB homodimer binding to DNA; activation, % at 24.9 µM; AID 588690; shares compounds with dFosB act-1; 2,400 tested, under 10 active; purified delta FosB, TAMRA-CDK5 oligo fluorescence polarization; normalised: neutral wells 0, positive control 100;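 active = highest replicate activation at or above 34% and every replicate reaching that threshold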;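 also: higher polarization means more probe DNA bound by delta FosB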
* hit, by the source's call; i = inactive; u = inconclusive; x = no result shown. Hits are enriched below; roughly 1.5% of the tested compounds scored in any of these assays.

SMILES | RAD54 inh | dFosB act-1 | F508del corr | RAD52 inh | PvdQ acylase | N-glyco inh | dFosB act-2
O=C(CSc1n[nH]c(=O)n1C1CC1)c1ccc(F)cc1 | -9 | x | 0 | -5 | x | 6 | x
O=[N+]([O-])c1ccc2c(c1)c1ccccc1n2CCO | 6 | -1 | -1 | -17 | -10 | -1 | x
COc1ccc(C(=O)Nc2ccc3c(c2)C(=O)NC3=O)cc1 | -7 | 49* | 2 | -15 | 0 | 1 | 3
CCCC#Cc1cnc2c(c1)C(=O)N([C@H](C)CO)C[C@H](C)[C@@H](CN(C)C(=O)Nc1ccc(OC)cc1)O2 | 8 | x | 0 | 12 | x | x | x
CC(Sc1nnc2c(n1)[nH]c1ccccc12)C(=O)NC1CCCCC1 (stereo unspecified) | -9 | 22* | -3 | -18 | 7 | -4 | 2
Cc1ccc(C(=O)CCC(=O)NNC(=O)c2ccccc2O)cc1 | -12 | 23* | -3 | -23 | -7 | -1 | -1
Cc1ccc(NC(=O)NNC(=O)c2cc3ccccc3cc2O)cc1C | -7 | 54* | 2 | -42 | -11 | 2 | 4
Cc1ccc(S(=O)(=O)Nc2ccc(NC(=O)Nc3ccc(F)cc3F)cc2)cc1 | 4 | 20* | x | x | 17 | -6 | 5
N#Cc1cccc(NC(=O)COC(=O)c2ccccc2Sc2ccccc2C#N)c1 | 5 | -12 | x | -26 | 7 | 2 | x
COc1cc(CC(=O)N2CCc3ccccc32)cc(OC)c1OC | 6 | 2 | x | x | -11 | -1 | x
O=C(NNC(=O)c1ccc(NC(=O)c2ccccc2)cc1)c1ccc(F)cc1 | -1 | 39* | -3 | 4 | -1 | -4 | 7
CC(C)c1ccc(NC(=O)[C@H](NC(=O)[C@@H]2Cc3ccccc3CN2)c2ccccc2)cc1 | x | 57* | 1 | -7 | -14 | -3 | 5
CSc1cccc(NC(=O)NCc2cccc(CNC(=O)Nc3cccc(SC)c3)c2)c1 | x | 25* | -3 | -1 | -17 | 17 | 5
CCc1cccc(CC)c1NC(=O)C1CC(=O)N(c2ccc3c(c2)OCCO3)C1 (stereo unspecified) | -3 | -6 | x | x | 12 | 1 | x
O=C(CN1CCOCC1)NCC[C@@H]1CC[C@H](NC(=O)Nc2ccc(C(F)(F)F)cc2)[C@H](CO)O1 | -2 | x | -1 | -5 | x | x | x
CCOc1ccc(-n2c(SCC(=O)Nc3cc(C)on3)nc3c([nH]c4ccccc43)c2=O)cc1 | 1 | 41* | 5 | 4 | -3 | -1 | 3
C[C@@H]1CN([C@@H](C)CO)S(=O)(=O)c2ccc(-c3ccc(F)cc3)cc2O[C@@H]1CN(C)C(=O)Nc1ccccc1F | 2 | x | 4 | -16 | x | x | x
CO[C@H]1CN(C)C(=O)c2cc(NS(=O)(=O)c3cn(C)cn3)ccc2OC[C@@H](C)N(Cc2cccc(F)c2)C[C@H]1C | 3 | x | 0 | 8 | x | x | x
CC(C)(C)c1ccc(C(=O)Nc2ccc3c(c2)C(=O)NC3=O)cc1 | -5 | 3 | 0 | 5 | -12 | 2 | x
CCCNC(=O)Nc1ccc2c(c1)C(=O)N(C)[C@@H]1CC[C@H](CC(=O)NCCCN(C)C)O[C@@H]1CO2 | -3 | x | -1 | 20 | x | x | x
O=C(Nc1cccc(-c2nc3cccnc3s2)c1)c1ccc(Cl)nc1 | 4 | 27* | -3 | -4 | -11 | -2 | -1
Cc1cc2cc(CNC(=O)c3ccc(S(=O)(=O)N4CCCCC4)cc3)ccc2n1C | 1 | 33* | 3 | -2 | -9 | -3 | 2
Nc1nc(SCC(=O)Nc2ccc(C(F)(F)F)cc2)[nH]c(=O)c1NC(=O)c1ccc(F)c(F)c1 | -12 | 50* | 1 | -2 | -12 | 3 | -1
COC(=O)c1c(NC(=O)CSc2ncnc3[nH]ncc23)sc2c1CCC2 | x | 29* | 0 | -36 | -10 | -1 | 3
COc1ccc(/C=C(/Sc2nnc(-c3ccc(Cl)cc3)o2)C(=O)O)cc1 | x | 36* | 1 | -12 | -11 | -1 | 5
SMILES | RAD54 inh | dFosB act-1 | F508del corr | RAD52 inh | PvdQ acylase | N-glyco inh | dFosB act-2
COc1cccc(NC(=O)Nc2nnc(CC(=O)Nc3ccccc3)s2)c1 | 2 | u | 0 | -29 | -9 | -5 | x
CC(C)CC#Cc1ccc([C@@H]2[C@H](CO)N3CCCCN(C(=O)NC4CCCC4)C[C@@H]23)cc1 | 0 | x | 4 | 27 | x | x | x
CC(=O)c1ccc(N2CCN(C(=O)/C=C/c3ccc4ccccc4n3)CC2)cc1 | x | 40* | -2 | -22 | 2 | 3 | 3
COc1cc(C(=O)OCC(=O)NCc2ccccc2)cc(NC(=O)c2ccco2)c1OC | 5 | 26* | x | x | 10 | 1 | 2
COc1cc2c(ccc3cc(OC)c(OC)c(O)c32)cc1O | 20 | -15 | 2 | 0 | 0 | -6 | x
CCOC(=O)C(=Cc1ccc(-c2ccsc2C(=O)OC)o1)C(=O)OCC | 0 | -12 | x | x | -12 | u | x
Cc1ccc(CNC(=O)c2cc3c(=O)n4ccccc4nc3n(Cc3ccco3)c2=N)cc1 | 2 | 25* | x | -8 | 6 | 3 | 0
C/C=C/c1ccc([C@@H]2[C@H](CO)N(C(=O)CN(C)C)C23CN(C(=O)C2CC2)C3)cc1 | x | x | 1 | 3 | x | x | x
O=S(=O)(c1cnc[nH]1)N1CCc2ccccc21 | -7 | 20* | x | x | -23 | 2 | 2
O=C(Cn1nc(-c2ccc3c(c2)OCCO3)ccc1=O)Nc1ccc(-n2cnnn2)cc1 | x | 81* | -1 | -20 | -13 | 3 | 6
C/C=C/c1ccc([C@H]2[C@@H](CO)N(Cc3cncnc3)C23CN(C(C)=O)C3)cc1 | x | x | 0 | -5 | x | x | x
Cc1cc(C(=O)N/N=C/c2ccc(-c3cccc([N+](=O)[O-])c3)o2)n[nH]1 | -3 | 33* | 2 | -4 | -3 | 1 | 0
